Data on 27 compounds can be found in PubChem BioAssay (NCATS).

Results filed as inconclusive are left out. A call without a number means that no potency is given here. Active and inactive are the calls of the source. Unless noted, calls follow the shape of the dose curve; as a rule, active = well fitted curve in either direction with a large enough effect (not every such curve was filed as active); inconclusive = small, poorly fitted or top-dose-only effect, or another doubt; inactive = flat fitted curve, though single readings scatter.

The target in experiment [1] is Mitogen-activated protein kinase 10 (Mus musculus) (UniProt Q61831). Put plainly: JNK3 AlphaScreen Assay (AID 530).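 Also: kinase came from lysate of stimulated human HepG2 cells; signal reports phosphorylation of biotinylated GST-cJun 1-79 at Ser73 with 10 µM ATP; series mostly up to about 57 µM.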 The method, boiled down:
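JNK3 came from HepG2 lysates pre-activated with IL-1beta and TNF-alpha and phosphorylated biotinylated GST-cJun (1-79) at 10 uM ATP, pH 7.6, room temperature. Compounds were titrated. AlphaScreen signal used anti-phospho-cJun (Ser73) antibody.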
(In Alpha technology, singlet oxygen from a donor bead excites a nearby acceptor bead.)

For experiment [2], the target named is 3',5'-cyclic-AMP phosphodiesterase 4B (Homo sapiens) (UniProt Q07343). The experiment in a line: qHTS Assay for Inhibitors of PDE-IV (AID 607; active = well fitted activation curve with a large enough effect in the main read-out, with a control signal flat, not every such curve was filed as active). The method, boiled down:
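Cell-based read-out of cAMP via a modified cyclic nucleotide-gated channel and membrane potential dye (535/590 nm) in HEK293 cells expressing PDE4 endogenously. Compounds tested up to 22.9 uM final; 100 uM RO 20-1724 reference.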
Background: qHTS replaces the single test concentration by a dilution series.

For experiment [3], the target named is Cytochrome P450 2C9 (Homo sapiens) (UniProt P11712). Put plainly: qHTS Assay for Inhibitors and Substrates of Cytochrome P450 2C9 (AID 883; active = well fitted curve in the direction sought with a large enough effect; an effect the other way counts as inactive or inconclusive; also: potency is read from the fitted curve at half-maximal effect; nearly all actives have a fitted effect of over 60% in size). The method, boiled down: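 CYP2C9 deoxyluciferin hydroxylation, 37C, 60 min with NADPH regeneration; 10nM enzyme, 100uM Luciferin-H (KM). Glo detection reagent stopped reaction; luminescence normalized to sulphaphenazole (57uM) full inhibition.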

Experiment [4] concerns the target Cytochrome P450 3A4 (Homo sapiens) (UniProt P08684). The experiment in a line: qHTS Assay for Inhibitors and Substrates of Cytochrome P450 3A4 (AID 884; active = well fitted curve in the direction sought with a large enough effect; an effect the other way counts as inactive or inconclusive; also: potency is read from the fitted curve at half-maximal effect; nearly all actives have a fitted effect of over 50% in size). The method, boiled down:
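20 nM human CYP3A4 with 25 uM Luciferin-PPXE (at KM) in 200 mM KPO4, preincubated 10 min with compound; NADPH regeneration started a 60 min RT reaction. Luciferin detected by luminescence, normalized to 57 uM ketoconazole as full inhibition.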

The target is the same in experiment [5]. Put plainly: qHTS Assay for Activators of Cytochrome P450 3A4 (AID 885; active = well fitted curve in the direction sought with a large enough effect; an effect the other way counts as inactive or inconclusive; also: nearly all actives have a fitted effect of over 65% in size). The method, boiled down:
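Signal was normalized against complete inhibition by 57 uM ketoconazole. The reaction used 20nM CYP3A4 with 25uM Luciferin-PPXE, 10-min compound preincubation and a 60-min NADPH-supported step at RT.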

In experiment [6] the target is Cytochrome P450 2C19 (Homo sapiens) (UniProt P33261). Put plainly: qHTS Assay for Inhibitors and Substrates of Cytochrome P450 2C19 (AID 899; active = well fitted curve in the direction sought with a large enough effect; an effect the other way counts as inactive or inconclusive; also: potency is read from the fitted curve at half-maximal effect; nearly all actives have a fitted effect of over 60% in size). The method, boiled down: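 In 50mM KPO4, the reaction held 5nM enzyme and KM-level (10uM) Luciferin-H EGE; it ran 60 min at 37C after NADPH regeneration and a 10 min compound preincubation. Luminescence values were scaled to 57uM ketoconazole as complete inhibition.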
Cytochrome P450 2C19 (Homo sapiens), sequence (P33261 whole entry, looked up): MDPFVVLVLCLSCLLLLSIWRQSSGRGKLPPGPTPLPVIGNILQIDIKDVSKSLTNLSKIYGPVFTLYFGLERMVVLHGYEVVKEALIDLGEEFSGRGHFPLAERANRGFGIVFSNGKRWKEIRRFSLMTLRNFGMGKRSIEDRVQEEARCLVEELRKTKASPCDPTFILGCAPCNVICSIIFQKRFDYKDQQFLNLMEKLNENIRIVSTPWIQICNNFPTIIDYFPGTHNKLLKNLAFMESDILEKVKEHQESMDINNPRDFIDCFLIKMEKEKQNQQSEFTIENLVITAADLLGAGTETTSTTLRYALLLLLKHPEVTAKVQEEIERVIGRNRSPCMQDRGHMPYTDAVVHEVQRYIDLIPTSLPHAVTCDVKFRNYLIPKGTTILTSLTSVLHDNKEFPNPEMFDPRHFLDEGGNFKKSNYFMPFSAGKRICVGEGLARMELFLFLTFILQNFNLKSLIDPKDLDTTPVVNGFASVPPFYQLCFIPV

Cytochrome P450 3A4 (Homo sapiens), sequence (P08684 whole entry, looked up): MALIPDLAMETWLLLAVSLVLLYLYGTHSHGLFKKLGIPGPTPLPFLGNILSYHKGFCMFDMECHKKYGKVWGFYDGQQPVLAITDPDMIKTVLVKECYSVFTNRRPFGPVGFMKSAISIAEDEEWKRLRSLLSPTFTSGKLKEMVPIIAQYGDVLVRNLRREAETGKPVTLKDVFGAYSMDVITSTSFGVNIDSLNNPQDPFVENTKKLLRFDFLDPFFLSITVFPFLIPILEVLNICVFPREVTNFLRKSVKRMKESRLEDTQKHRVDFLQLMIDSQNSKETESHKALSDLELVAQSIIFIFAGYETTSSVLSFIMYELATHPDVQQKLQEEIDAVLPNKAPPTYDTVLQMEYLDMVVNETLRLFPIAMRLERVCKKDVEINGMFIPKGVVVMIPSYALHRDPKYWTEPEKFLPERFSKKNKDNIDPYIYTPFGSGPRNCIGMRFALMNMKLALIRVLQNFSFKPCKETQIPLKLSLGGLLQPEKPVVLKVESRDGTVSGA
3',5'-cyclic-AMP phosphodiesterase 4B (Homo sapiens), sequence (Q07343 whole entry, looked up): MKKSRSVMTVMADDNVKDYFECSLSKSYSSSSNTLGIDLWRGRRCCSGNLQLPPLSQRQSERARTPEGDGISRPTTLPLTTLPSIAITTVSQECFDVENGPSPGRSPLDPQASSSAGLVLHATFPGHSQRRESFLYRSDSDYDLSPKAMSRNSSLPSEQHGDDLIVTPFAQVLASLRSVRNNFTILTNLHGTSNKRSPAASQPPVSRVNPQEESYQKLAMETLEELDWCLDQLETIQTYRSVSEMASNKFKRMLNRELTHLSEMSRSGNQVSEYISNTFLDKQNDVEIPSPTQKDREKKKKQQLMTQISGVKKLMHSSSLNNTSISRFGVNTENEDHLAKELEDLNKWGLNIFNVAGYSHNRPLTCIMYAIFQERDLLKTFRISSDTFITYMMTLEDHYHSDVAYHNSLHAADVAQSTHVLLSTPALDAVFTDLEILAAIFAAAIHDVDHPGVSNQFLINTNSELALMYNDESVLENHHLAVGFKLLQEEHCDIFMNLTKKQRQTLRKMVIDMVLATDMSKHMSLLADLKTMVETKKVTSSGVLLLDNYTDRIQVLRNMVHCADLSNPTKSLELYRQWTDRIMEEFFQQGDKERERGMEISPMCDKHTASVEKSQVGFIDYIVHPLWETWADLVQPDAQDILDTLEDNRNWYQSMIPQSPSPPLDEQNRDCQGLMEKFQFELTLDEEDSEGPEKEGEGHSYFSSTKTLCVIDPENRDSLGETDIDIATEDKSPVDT
Cytochrome P450 2C9 (Homo sapiens), sequence (P11712 whole entry, looked up): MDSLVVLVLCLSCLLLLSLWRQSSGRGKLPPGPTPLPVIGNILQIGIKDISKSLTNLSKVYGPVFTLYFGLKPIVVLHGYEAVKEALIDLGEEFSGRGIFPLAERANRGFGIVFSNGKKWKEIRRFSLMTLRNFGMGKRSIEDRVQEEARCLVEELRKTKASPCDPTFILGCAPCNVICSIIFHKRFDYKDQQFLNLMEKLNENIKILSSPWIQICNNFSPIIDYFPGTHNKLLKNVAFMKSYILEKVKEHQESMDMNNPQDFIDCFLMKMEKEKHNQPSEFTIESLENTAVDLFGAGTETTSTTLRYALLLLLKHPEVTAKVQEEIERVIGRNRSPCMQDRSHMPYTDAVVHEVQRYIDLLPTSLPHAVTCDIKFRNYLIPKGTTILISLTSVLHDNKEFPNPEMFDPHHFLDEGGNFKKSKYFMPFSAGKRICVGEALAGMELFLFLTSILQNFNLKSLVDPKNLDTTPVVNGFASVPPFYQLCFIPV

As to `O=C(NCC1CC1)[C@@H]1C[C@H]1[C@@H](NP(=O)(c1ccccc1)c1ccccc1)c1ccccc1`, the call in experiment [1] and in experiment [2] was inactive.
Turning to `COC(=O)[C@@]1(Cc2ccc(F)cc2)[C@H]2c3cc(C(=O)N4CCCC4)n(C[C@H](O)CO)c3C[C@H]2CN1C(=O)c1ccccc1`, the outcome in experiment [1] and in experiment [2] was inactive.
In the case of `Cc1c2c(nc3ccccc13)OCC2`, the outcome in experiment [1] and in experiment [2] was inactive.
For the compound `COC(=O)[C@@]1(Cc2ccc(OC)cc2)[C@H]2c3cc(C(=O)N(C)C)n(CCc4ccc(OC)c(Br)c4)c3C[C@H]2CN1C(=O)c1ccccc1`, the outcome in experiment [1] and in experiment [2] was inactive.
Take `COC(=O)[C@@]1(Cc2ccccc2)[C@H]2c3cc(C(=O)N(C)C)n(Cc4c(CO)[nH]cc(C)c4=O)c3C[C@H]2CN1C(=O)c1ccccc1`: the compound was called inactive in experiment [1] and in experiment [2]. In addition, the Potency in experiment [3] is 631 nM (active); in experiment [4], 1580 nM (active); in experiment [6], 3160 nM (active). In experiment [5], the Potency result is “inactive”.
On to `COCCNC(=O)[C@H]1C[C@@H]1[C@H](NP(=O)(c1ccccc1)c1ccccc1)c1ccccc1`, for which the outcome in experiment [1] and in experiment [2] was inactive.
`COC(=O)[C@@]1(Cc2ccc(F)cc2)[C@H]2c3cc(C(=O)N4CCCC4)n(Cc4cc(F)cc5c4OCOC5)c3C[C@H]2CN1C(=O)c1ccccc1`: the result in experiment [1] and in experiment [2] was inactive.
As for `COC(=O)[C@@]1(Cc2ccc(OC)cc2)[C@H]2c3cc(C(=O)N(C)C)n(Cc4ccc(O)c(OC)c4)c3C[C@H]2CN1C(=O)c1ccccc1`, the outcome in experiment [1] and in experiment [2] was inactive.
On to `COC(=O)[C@@]1(Cc2ccc(F)cc2)[C@H]2c3cc(C(=O)N4CCCC4)n(CCSCCO)c3C[C@H]2CN1C(=O)c1ccccc1`, for which the compound was called inactive in experiment [1] and in experiment [2].
Turning to `C[C@@]1(C(NS(=O)(=O)c2cccc3cccnc23)c2ccc(-c3ccccc3)cc2)C[C@H]1C1CCCCC1` (some centres not stated), the call in experiment [1] and in experiment [2] was inactive.
For the compound `COC(=O)[C@@]1(Cc2ccc(F)cc2)[C@H]2c3cc(C(=O)N(C)C)n(CCF)c3C[C@H]2CN1C(=O)c1ccccc1`, the outcome in experiment [1] and in experiment [2] was inactive.
Regarding `COC(=O)[C@H]1C[C@@H]1[C@H](NS(=O)(=O)c1ccccc1)c1ccccc1`, the compound was called inactive in experiment [1] and in experiment [2].
As for `COC(=O)[C@@]1(Cc2ccc(OC)cc2)[C@H]2c3cc(C(=O)N4CCCC4)n(Cc4ccc(C)c(F)c4F)c3C[C@H]2CN1C(=O)c1ccccc1`, the outcome in experiment [1] and in experiment [2] was inactive.
Take `COC(=O)[C@@]1(Cc2ccc(OC)cc2)[C@H]2c3cc(C(=O)N(C)C)n(C)c3C[C@H]2CN1C(=O)c1ccccc1`: the call in experiment [1] and in experiment [2] was inactive.
For `COC(=O)[C@@]1(Cc2ccc(OC)cc2)[C@H]2c3cc(C(=O)N(C)C)n(Cc4c(CO)[nH]cc(C)c4=O)c3C[C@H]2CN1C(=O)c1ccccc1`, the result in experiment [1] and in experiment [2] was inactive.
In the case of `COC(=O)[C@@]1(Cc2ccc(OC)cc2)[C@H]2c3cc(C(=O)N4CCCC4)n(CCc4ccc(O)c(OC)c4)c3C[C@H]2CN1C(=O)c1ccccc1`, the call in experiment [1] and in experiment [2] was inactive.
For `COC(=O)[C@@]1(Cc2ccccc2)[C@H]2c3cc(C(=O)N(C)C)n(C[C@H](O)CO)c3C[C@H]2CN1C(=O)c1ccccc1`, the call in experiment [1] and in experiment [2] was inactive.
For the compound `C[C@@H](C(=O)Nc1ccc2ccccc2c1)[C@H]1C[C@]1(C)[C@H](NC(=O)c1ccccc1)c1ccccc1`, the result in experiment [1] and in experiment [2] was inactive.
As to `Cc1ccc(CNC(=O)[C@H]2C[C@@H]2[C@H](NP(=O)(c2ccccc2)c2ccccc2)c2ccccc2)o1`, the call in experiment [1] and in experiment [2] was inactive.
As to `Cc1ccc(CNC(=O)[C@H](C)[C@@H]2C[C@@]2(C)[C@@H](NC(=O)OCc2ccccc2)c2ccccc2)c(F)c1F`, the result in experiment [1] and in experiment [2] was inactive.
For `COC(=O)[C@@]1(Cc2ccc(F)cc2)[C@H]2c3cc(C(=O)N(C)C)n(Cc4ccc(S(C)(=O)=O)cc4)c3C[C@H]2CN1C(=O)c1ccccc1`, the call in experiment [1] and in experiment [2] was inactive.
`CS(=O)(=O)c1ccc(CNC(=O)[C@H]2C[C@@H]2[C@H](NP(=O)(c2ccccc2)c2ccccc2)c2ccccc2)cc1`: the compound was called inactive in experiment [1] and in experiment [2].
In the case of `COC(=O)c1ccc(C(NC(=O)OCc2ccccc2)/C(=C/[C@@H](C)C(=O)NCCF)c2cccnc2)cc1` (some centres not stated), the compound was called inactive in experiment [1]. In experiment [4], the Potency was 6310 nM (active). In addition, in experiment [5], the Potency entry was “inactive”.
Consider `C/C(=C\[C@@H](NP(=O)(c1ccccc1)c1ccccc1)c1ccccc1)CO[Si](c1ccccc1)(c1ccccc1)C(C)(C)C`, for which the compound was classed as inactive in experiment [1]. Also, the Potency in experiment [4] is 2000 nM (active). Moreover, the Potency result in experiment [5] was “inactive”.
As to `COC(=O)[C@H](Cc1ccccc1)NC(=O)[C@]1(C)C[C@H]1[C@H](NC(=O)OCc1ccccc1)c1ccccc1`, the compound was called inactive in experiment [1]. Besides, in experiment [4], the Potency is 2000 nM (active). In addition, the Potency entry in experiment [5] was “inactive”.
Turning to `C[C@@H]1C=C[C@](Cc2ccccc2)(C(=O)NCCc2c[nH]c3ccccc23)N1C(=O)c1ccccc1`, the call in experiment [1] was inactive. In experiment [4], the Potency was 2510 nM (active).
Regarding `COC(=O)c1ccc(C(NC(=O)OCc2ccccc2)/C(=C/[C@@H](C)C(=O)NCc2cccnc2)c2cccnc2)cc1` (some centres not stated), the compound was called inactive in experiment [1]. Also, the Potency in experiment [4] was 1000 nM (active). Moreover, in experiment [5], the Potency entry is “inactive”.
